A number with no mark means an inactive call. No rule for the calls is given here.

A short description of the test: inhibitors of Cryptococcus chitosan production, flow cytometry, Cibacron Brilliant Red staining (AID 1347148).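 Also: compound exposure lasted three days at 37 degrees C.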 To be noted: Cryptococcus neoformans chitosan, hits give low values; at 10 µM unless noted.
`C=C1[C@@H](O)C2O[C@@]3(CCC2O[C@@H]1C(O)C[C@H](C)C1O[C@@]2(CCCCO2)CC[C@H]1C)CC[C@@H](/C=C/[C@@H](C)[C@@H]1CC(C)=C[C@@]2(O[C@H](C[C@@](C)(O)C(=O)O)CCC2O)O1)O3` (stereo partly drawn): the fold fluorescence was 14.3 [at 6.2 µM]. Regarding `COC1=CC(=O)O[C@H](/C=C/c2ccccc2)C1`, the fold fluorescence was 3.69 [at 217.1 µM]. On to `CN1C(=O)[C@@]23CC4=CC=C[C@@H](O)[C@@H]4N2C(=O)[C@]1(CO)SS3`, for which the fold fluorescence was 7.1 [at 153.2 µM].

For the compound `CC1=C2C[C@@H]3[C@H](CC=C4C[C@H](O)CC[C@]43C)[C@H]2CC[C@@]12O[C@H]1C[C@@H](C)CN[C@@H]1[C@@H]2C`, the fold fluorescence is 14.9 [at 121.5 µM]. With `CNc1ccc2oc(C[C@H]3OC4(CC[C@H]3C)O[C@@H](C(C)C(=O)c3ccc[nH]3)[C@@H](C)C[C@@H]4C)nc2c1C(=O)O` (stereo partly drawn), the fold fluorescence is 5.79 [at 95.5 µM]. Regarding `COc1ccc(C(=O)OC2CCC3(C)C4CCC5C6(O)CC(O)C7(O)C(CN8CC(C)CCC8C7(C)O)C6(O)CC53OC24O)cc1OC` (stereo not drawn), the fold fluorescence was 11.6 [at 74.2 µM].

`C=C(C)[C@@H]1O[C@@H]2CC[C@]3(C)[C@](O)(CC[C@@H]4[C@H]5OC(C)(C)[C@@H]6C[C@H]7C(=C)Cc8c(Cl)cc9[nH]c(c5c9c8[C@]76O)[C@]43C)[C@@]23O[C@H]3[C@@H]1O`: the fold fluorescence was 6.21 [at 78.8 µM]. `O[C@@H]1[C@@H]2[C@@H](O)CCCN2C[C@@H]1O`: the fold fluorescence is 5.36 [at 288.7 µM]. Under `C=C1C(=O)O[C@H]2C[C@H](C)[C@H]3C=CC(=O)[C@]3(C)[C@H](O)[C@@H]12` stands 9.09 [at 190.6 µM]; under `CCNC(=O)[C@@H]1O[C@H](n2cnc3c(N)ncnc32)C(O)[C@@H]1O` (stereo partly drawn), 4.97 [at 162.2 µM]; under `CC(C)NC[C@H](O)c1ccc(N)c(C#N)c1`, 4.74 [at 228 µM]. With `CCCCCCCCCCCCCCCCOC[C@H](O)COP(=O)([O-])OCC[N+](C)(C)C`, the fold fluorescence was 3.83. Turning to `Cc1c(C(=O)c2cccc3ccccc23)c2cccc3c2n1[C@@H](CN1CCOCC1)CO3`, the fold fluorescence is 4.51. In the case of `O=C1CS[C@@H](c2ccccc2Cl)c2cc(Cl)ccc2N1`, the fold fluorescence is 10.4 [at 154.2 µM]. As to `CCCCCCCCCCCCCC(=O)O[C@H]1[C@H](C)[C@]2(O)[C@H](C=C(CO)C[C@@]3(O)C(=O)C(C)=C[C@H]23)[C@H]2C(C)(C)[C@@]12OC(C)=O`, the fold fluorescence is 4.29 [at 81.1 µM]. As for `CCCCCc1cc(O)c2c(c1)OC(C)(C)[C@H]1CCC(C(=O)O)=CC21` (stereo partly drawn), the fold fluorescence is 7.25.

For the compound `C#CCN(C)[C@@H](C)Cc1ccccc1`, the fold fluorescence is 5.04 [at 267 µM]. For the compound `OC[C@@H]1O[C@H](n2cnc3cc(Cl)c(Cl)cc32)C(O)[C@@H]1O` (stereo partly drawn), the fold fluorescence is 3.08 [at 156.7 µM].

The record behind these values is PubChem BioAssay.
